Screening data (PubChem)
The list is not random: actives were taken first. Their share in the collection is about 5.3%.
BAZ2B block = inhibitors of human BAZ2B bromodomain; AlphaScreen BAZ2B-H3K14Ac peptide displacement; Potency, µM (titrated, usually from 114 µM), inactives show top-dose activity change, negative = inhibition, most hits filed as inhibitors; 4.4% of 360,000 active; AID 504333; also: potency is read from the fitted curve at half-maximal effect; % is scaled to controls: 0 for no effect and ±100 for the full control effect; nearly all actives have a fitted effect of over 60% in size
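Compounds, titrated to a top concentration of 110 uM, were incubated 30 min at room temperature with preformed BAZ2B/acetyl-K14 H3 peptide complex (50 nM each). Proximity signal was measured by AlphaScreen after 20 min with beads.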
Six1-Eya2 inh = blocks human Six1 binding to Eya2; activity change, % (concentration not given with the values); AID 651725; 0.56% of 360,000 active; AlphaScreen GST-Six1/His-Eya2 binding, biochemical; stronger effect = lower value; Q15475+O00167; in the data active = activity change below about -65%; inconclusive = mostly about -30% to -63%; also: % is scaled to controls: 0 for no effect and ±100 for the full control effect
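Compounds are tested against tagged Six1 and Eya2 proteins bridged by glutathione donor and nickel acceptor beads; after a one-hour incubation at 37 °C without light, AlphaScreen emission is recorded.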
JMJD2A Tudor = inhibitors of human JMJD2A Tudor domain; 4.4% of 390,000 active; AID 504339; AlphaScreen JMJD2A-Tudor / H3K4me3 peptide binding; Potency, µM (highest dose often 114 µM), for the others: at the highest dose activity change, negative = inhibition, most hits filed as inhibitors; also: potency is read from the fitted curve at half-maximal effect; % is scaled to controls: 0 for no effect and ±100 for the full control effect; nearly all actives have a fitted effect of over 50% in size
HP1b binding inh = blocks HP1-beta chromodomain binding to methylated histone tails. AID 540317. 0.56% of 390,000 active. AlphaScreen HP1-beta / biotin-H3K9me3 peptide binding. P83916. Potency, µM (titrated, usually from 114 µM), for the others: at the top dose activity change, negative = inhibition, actives largely listed as inhibitors; also: potency is read from the fitted curve at half-maximal effect; nearly all actives have a fitted effect of over 70% in size
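HP1-beta protein (50 nM final) preincubated 30 min at room temperature with biotinylated H3(1-18)K9me3 peptide (50 nM) in PBS pH 7.4, 0.01% Tween-20, then compound added for 30 min. AlphaScreen streptavidin donor/nickel chelate acceptor beads (10 ug/mL final), 30 min dark, luminescence read.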
CtBP-E1A inh = CtBP/E1A binding inhibition. AlphaScreen GST-E1A/His-CtBP binding, 1536-well; stronger effect = lower value. activity change, % (test concentration not listed). 0.49% of 340,000 active. AID 651724; in the data active = activity change below about -65%; inconclusive = mostly about -30% to -63%; also: % is scaled to controls: 0 for no effect and ±100 for the full control effect
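In 5 uL wells, 23 nL compound meets equimolar GST-E1A and His-CtBP (5X stock 125 nM each) for 2 h, 37 °C. Beads (5X, 50 ug/mL) then 1 h, 37 °C, dark.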
TDP1 inh = blocks human tyrosyl-DNA phosphodiesterase 1; Potency, µM (titrated, usually from 130 µM), for the others: at the top dose activity change, negative = inhibition, actives largely listed as inhibitors; 0.28% of 350,000 active; recombinant TDP1, AlphaScreen DNA substrate cleavage; also: potency is read from the fitted curve at half-maximal effect; % is scaled to controls: 0 for no effect and ±100 for the full control effect; nearly all actives have a fitted effect of over 40% in size
Target sequence (Q9NUW8 whole entry, looked up): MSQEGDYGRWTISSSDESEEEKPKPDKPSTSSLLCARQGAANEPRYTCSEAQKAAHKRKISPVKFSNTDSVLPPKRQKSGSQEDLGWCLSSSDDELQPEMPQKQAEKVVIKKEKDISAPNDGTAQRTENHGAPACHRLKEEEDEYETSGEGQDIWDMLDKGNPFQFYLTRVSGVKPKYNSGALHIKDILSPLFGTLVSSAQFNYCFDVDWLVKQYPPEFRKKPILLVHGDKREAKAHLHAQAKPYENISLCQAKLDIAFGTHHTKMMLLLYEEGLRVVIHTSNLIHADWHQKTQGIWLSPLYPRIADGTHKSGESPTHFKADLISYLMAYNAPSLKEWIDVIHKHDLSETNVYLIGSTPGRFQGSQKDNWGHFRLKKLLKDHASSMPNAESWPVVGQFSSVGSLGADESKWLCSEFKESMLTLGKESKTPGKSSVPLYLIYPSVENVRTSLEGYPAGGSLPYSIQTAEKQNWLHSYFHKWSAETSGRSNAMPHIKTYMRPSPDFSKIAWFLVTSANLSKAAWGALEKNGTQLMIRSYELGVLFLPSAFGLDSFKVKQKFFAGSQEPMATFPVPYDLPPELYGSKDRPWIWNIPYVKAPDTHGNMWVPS
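E. coli-derived human Tdp1, 1 nM final. Cpd preinc 15 min RT; substrate 15 nM final, 5 min RT; AS bead mix 10 ug/ml final, 10 min RT. Signal loss = tyrosine-FITC cleavage. No-enzyme wells = max signal.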
* = called active by the depositor; ? = inconclusive; . = not tested or not shown; [ ] = dose if it differs, or a comment. Unless noted, calls follow the shape of the dose curve; as a rule, active = well fitted inhibition curve with a large enough effect; inconclusive = small, poorly fitted or top-dose-only effect; inactive = no such curve, though single readings can be large or run the other way.

SMILES | BAZ2B block | Six1-Eya2 inh | JMJD2A Tudor | HP1b binding inh | CtBP-E1A inh | TDP1 inh
O=C(CSC1=Nc2ccccc2C2=NC(Cc3ccccc3)C(=O)N12)Nc1ccccc1C(F)(F)F (stereo not drawn) | -1.4% | . | -1.7% | 28.3% | . | 6.2%
C=CCOc1ccccc1C1C2=C(CC(C)(C)CC2=O)Nc2c1c(=O)n(C)c(=O)n2C (stereo not drawn) | 5.3% | -6.7 | -16.9% | 7.8% | 2.6 | 4.9%
CCOc1cc2[nH]c(=O)n(CCCCC(=O)N3CCN(c4ccccc4)CC3)c(=O)c2cc1OCC | 1.9% | . | -10.7% | 9.5% | . | 1.5%
O=C1c2ccccc2C(=O)N1CCc1csc(NNc2nc(CCN3C(=O)c4ccccc4C3=O)cs2)n1 | 35.5µM* | -22.7 | ? | -12.3% | -1.8 | 2.5%
Cc1ccc2nc(CSc3nnc(NC(=O)C(C)C)s3)cc(=O)n2c1 | 4.8% | . | 0.0% | 29.7%[57 µM] | . | 0.0%
COc1ccc(N)c2c1C(=O)c1ccccc1C2=O | 31.6µM* | -11.0 | 44.7µM* | 44.7µM* | ? | 8.1%
COc1ccc(C2c3ccc(OCc4ccccc4)cc3Oc3ncn(CCN4CCOCC4)c(=N)c32)cc1OC (stereo not drawn) | . | . | ? | . | . | 4.9%
BrC(=C\c1ccccc1)/C=N/Nc1ccc2nncn2n1 | 44.7µM* | -18.5 | ? | -27.8% | ? | -3.9%
Cc1ccc(O)cc1 | . | . | . | . | . | 2.8%[56.1 µM]
COc1cc(C(=O)N2CCc3c([nH]c4ccccc34)C2c2ccc(C)cc2)cc(OC)c1OC (stereo not drawn) | ? | . | ? | -15.9%[57 µM] | . | 10.8%
Cn1c(=O)n(C)c2cc(/C=C3/SC(=O)N(CC(=O)N4CCOCC4)C3=O)ccc21 | 50.1µM* | -6.2 | -2.4% | 14.3% | 2.2 | 0.0%
CCCCN(CCCC)S(=O)(=O)c1ccc2oc(C(=O)NCc3ccccc3)c(C)c2c1 | 8.3% | . | -3.7% | 42.1% | . | -2.6%
C=C(C)C(=O)Nc1cccc(C2=NOC3(C2)C[C@H](C(N)=O)N(C(=O)COc2ccc(Cl)cc2)C3)c1 (stereo partly drawn) | 6.31µM* | -20.1 | 10µM* | 10µM* | 1.4 | 11.2µM*
O=C(CCCCCn1c(=O)c2sccc2n(CC(=O)Nc2cccc(Cl)c2)c1=O)NCc1ccc2c(c1)OCO2 | ? | . | -7.8% | 12.3% | . | 0.0%
O=C(CCCc1ccccc1)N1CCN(C2CCCCC2)CC1 | -35.9% | -8.2 | -8.3% | 4.1% | . | .
CCc1ccc(NC(=O)C(Cc2ccccc2)NS(=O)(=O)c2ccc3c(c2)CCN3C(C)=O)cc1 (stereo not drawn) | . | . | -12.3% | 45.6% | . | -7.0%
COc1cc(OC)c(C=CC(=O)c2ccccc2O)c(OC)c1 | . | 0.0 | ? | 28.2µM* | 0.0 | .
COc1cccc(N2CCN(C(=S)Nc3ccc(C)cc3C)CC2)c1 | 8.5% | -2.1 | 4.8% | 18.1% | . | .
COc1ccc2cc3c(N)nn(C(=O)c4ccc(OC)c(OC)c4)c3nc2c1 | 79.4µM* | . | -26.6% | 26.6% | . | .
Cc1ccccc1-n1c(-c2ccc(Br)o2)n[nH]c1=S | . | -0.4 | 25.1µM* | 21.1% | 5.9 | .
CCOc1cc(Br)cc(/C=N/NC(=O)c2cccnc2)c1O | 28.2µM* | -67.0* | 39.8µM* | 59.0% | -92.1* | .
Cc1ccc(C2C(C(=O)c3cc4ccccc4o3)=C(O)C(=O)N2CCN2CCOCC2)o1 (stereo not drawn) | ? | -4.1 | 89.1µM* | 10.0% | -4.2 | 0.0%
Cc1ccc(C(=O)Nc2ccc(S(=O)(=O)O)c3cc(S(=O)(=O)O)cc(S(=O)(=O)O)c23)cc1NC(=O)c1cccc(NC(=O)Nc2cccc(C(=O)Nc3cc(C(=O)Nc4ccc(S(=O)(=O)O)c5cc(S(=O)(=O)O)cc(S(=O)(=O)O)c45)ccc3C)c2)c1 | . | . | . | . | . | 4.47µM*
O=C(Cn1cnc2ccccc21)N/N=C/C(Br)=C/c1ccccc1 | 11.5% | 0.0 | -22.6% | 36.0% | -83.4* | 1.4%
COc1ccc(OCc2cc(C3Nc4ccccc4C(=O)N3Cc3ccccc3)ccc2OC)cc1 (stereo not drawn) | . | . | -20.4% | . | . | 0.7%
SMILES | BAZ2B block | Six1-Eya2 inh | JMJD2A Tudor | HP1b binding inh | CtBP-E1A inh | TDP1 inh
CCN(CC)Cc1cc(O)c(CN(CC)CC)cc1O | 17.8µM* | ? | 0.794µM* | 1.41µM* | 0.5 | 7.94µM*
COc1cc(/C=C/C(=O)c2ccccc2O)cc(OC)c1OC | 56.2µM* | 1.0 | 50.1µM* | -31.6% | -22.8 | 7.2%
CC(C)Oc1ccc(OCCn2c(S(=O)(=O)O)nc3c(N)ncnc32)cc1 | -6.6% | 7.1 | -17.4% | 24.3% | . | .
CCN(Cc1nc(-c2ccc(OC)cc2)oc1C)S(=O)(=O)c1ccc(Cl)cc1 | ? | . | 32.1% | ? | . | -6.2%
Cc1ccccc1N1CCN(S(=O)(=O)CC23CCC(CC2NC(=O)C(N)CCS(C)(=O)=O)C3(C)C)CC1 (stereo not drawn) | . | . | . | . | . | 8.2%
COc1cc(NC(=O)CN2Cc3ccccc3C2=O)cc(OC)c1OC | 3.9% | . | 2.3% | 25.4% | . | 1.2%
S=c1[nH]nc(COc2ccccc2)n1/N=C/c1ccncc1 | -24.6% | 6.9 | 25.1µM* | 28.5% | . | 2.6%
COc1cc(OC)cc(C(=O)N2CCN(C3CCCCC3)CC2)c1 | ? | -0.3 | 22.4µM* | ? | 1.3 | .
O=c1c(-c2ccc(Cl)cc2)[n+]([O-])c2ccccc2n1O | ? | 8.5 | 25.1µM* | -8.3% | -6.6 | -1.1%
Cc1ccc(-c2cc(C(=O)NCCCn3ccnc3)c3cc(Br)ccc3n2)o1 | -1.6% | -20.7 | 79.4µM* | -16.6% | -22.0 | 12.4%
CCOc1cc(CNc2ccc3c(c2)OCCO3)cc(Br)c1OC | 22.4µM* | ? | 39.8µM* | -69.1% | ? | 10.4%
O=C1NCCCC1C(=O)N/N=C/c1ccccc1O (stereo not drawn) | 8.7% | ? | -3.8% | 51.9% | -71.5* | 3.2%
CCn1c(CN2CCC(C)CC2)nc2cc(NC(=O)c3cccc([N+](=O)[O-])c3)ccc21 | -8.3% | . | 56.2µM* | 44.1% | . | 0.5%
CSc1ccc(CCNC(=O)CCn2c(=O)c3cccn3c3ccc(F)cc32)cc1 | -2.8% | . | 7.6% | 23.7% | . | -1.3%
c1ccc2c(c1)CCN(c1nc(CN3CCOCC3)nc3sc4c(c13)CCCC4)C2 | 35.5µM* | -18.8 | -33.7%[57.1 µM] | ? | -24.4 | 11.0%
COc1ccc(OCc2ccc(-c3nc(C#N)c(N4CCN(C)CC4)o3)o2)cc1 | 31.6µM* | . | 56.2µM* | ? | . | 9.9%
Cc1ccccc1-c1cncnc1NCCN1CCOCC1 | . | . | . | . | . | 35.5µM*
COc1ccc(C2Nc3ccccc3C(=O)N2C2CCCC2)cc1COc1ccc(NC(C)=O)cc1 (stereo not drawn) | . | . | 50.1µM* | . | . | -2.4%
CC(C)(C)Nc1scc(-c2ccccc2)[n+]1-c1ccccc1 | 50.1µM* | -29.1 | -32.6% | -15.7% | -17.4 | 5.0%
Cc1ccc(N2C(=O)[C@@H]3CSC(c4ccc(C(F)(F)F)cc4)N3C2=O)cc1 (stereo partly drawn) | 1.5% | . | -0.7% | 66.0% | . | 1.3%
